Hits are enriched below; roughly 3.3% of the tested compounds scored in any of these assays.
HBB splicing = modulators of hemoglobin beta chain splicing; HBB splicing reporter cell assay, activation; EGFP reporter with mutant IVS2-654 intron; response scale: normalised to 500 nM splice-correcting PNA; Potency, µM (series often up to 46.1 µM), without a hit: at the highest dose activation, actives largely listed as activators; hit rate 0.06% among 65,000; further: potency means the concentration at half of the fitted maximal effect; 0% is about no effect
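Compounds were applied for 2 days to HeLa EGFP-654 cells, 500/well in Optimem with 2% FCS. The reporter's EGFP is disrupted by mis-splicing of beta-globin intron IVS2-654. Readout: summed well GFP fluorescence from 488 nm laser scanning; reference was 500 nM antisense […] 654 PNA.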
GFP derepression = epigenetic modulators derepressing GFP locus in mouse cells | hit rate 0.09% among 68,000 | Potency, µM (top dose mostly 46.1 µM), inactives show at the highest dose GFP derepression (activation) | mouse C127i GFP locus derepression, cytometry, 30 h; further: % of control where 0% means no effect
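Read-out is the number of GFP-positive cells, scored as fluorescent objects 20 to 120 um wide, reflecting derepression of a silenced CMV-GFP reporter in murine C127i cells after 30 h compound exposure at 37 C.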
GBA mod = human lysosomal glucosylceramidase modulation; purified enzyme, resorufin glucoside fluorescence (screen aimed at inhibitors), 20 min; Potency, µM; P04062; hit rate 1.1% among 48,000; in the data active means potency below about 15 µM; inconclusive means mostly about 16 µM to 33 µM;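 further: potency means the concentration at half of the fitted maximal effect; the screen sought inhibitors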
Target sequence (P04062 whole entry, looked up): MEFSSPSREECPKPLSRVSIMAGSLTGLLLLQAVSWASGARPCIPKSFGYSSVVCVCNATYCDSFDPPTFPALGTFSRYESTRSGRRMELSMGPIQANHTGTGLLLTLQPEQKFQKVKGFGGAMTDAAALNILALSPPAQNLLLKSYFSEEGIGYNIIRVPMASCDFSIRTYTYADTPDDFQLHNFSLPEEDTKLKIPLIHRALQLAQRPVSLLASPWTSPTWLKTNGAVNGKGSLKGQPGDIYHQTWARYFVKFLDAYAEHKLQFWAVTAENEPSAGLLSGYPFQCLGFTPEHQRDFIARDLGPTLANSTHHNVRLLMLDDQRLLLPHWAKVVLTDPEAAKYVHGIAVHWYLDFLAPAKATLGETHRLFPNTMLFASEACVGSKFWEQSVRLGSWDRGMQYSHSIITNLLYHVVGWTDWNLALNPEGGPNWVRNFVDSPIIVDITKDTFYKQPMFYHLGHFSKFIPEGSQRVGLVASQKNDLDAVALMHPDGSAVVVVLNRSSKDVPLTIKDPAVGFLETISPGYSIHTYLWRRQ
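Compounds titrated against 0.2 nM normal enzyme, 30 uM resorufin beta-D-glucopyranoside substrate, citrate/phosphate buffer with taurocholate and tween-20, pH 5.9. Reaction ran 20 min at room temperature; fluorescence (Ex 548/Em 600) gave AC50.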
Ub-GFP proteasome = proteasome inhibitors stabilizing ubiquitin-GFP reporter; Ubiquitin-GFP reporter cells, proteasome inhibition, GFP fluorescence; response scale: untreated = 0%, 10 µM MG-132 = 100%; AID 526; 67,000 tested, under 10 active; Potency, µM (highest dose often 45.9 µM), for inactives: top-dose activation (GFP accumulation), hits mostly activators; active means well fitted activation curve with a large enough effect, not every such curve was filed as active; inconclusive means small, poorly fitted or top-dose-only effect, or another doubt; inactive means no such curve, though single readings can be large or run the other way; further: potency means the concentration at half of the fitted maximal effect
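U2OS cells expressing ubiquitin(G76V)-GFP, seeded overnight in 0.5% FBS medium, then treated 4 hr at 37 C across 46 uM to 2.9 nM. GFP-positive cells counted by laser cytometry (488 ex/515 em); %activity scaled between basal and 10 uM MG-132.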
FLuc inh = blocks Photinus pyralis firefly luciferase activity | P08659 | purified firefly luciferase, luminescence, 8 min | Potency, µM (titrated, usually from 57.1 µM), for inactives: at the highest dose activity change, negative = inhibition, usual class: inhibitors | hit rate 2.2% among 72,000 | AID 411; further: potency means the concentration at half of the fitted maximal effect; on the % scale 0 is the no-effect control and ±100 the full control effect; nearly all actives have a fitted effect of over 40% in size
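Compounds were tested as concentration series (qHTS) against purified P. pyralis luciferase with luciferin and 10 uM ATP in 50 mM imidazole pH 7.2, 50 mM KCl, 7 mM MgCl2, 0.01% Tween 20, 0.05% BSA. Luminescence was read after 8 min at ambient temperature.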
PK Bst = modulators of Bacillus stearothermophilus pyruvate kinase; AID 361; Potency, µM; hit rate 1.2% among 51,000; purified pyruvate kinase, luminescence ATP production; ribose 5-phosphate activator present at AC10; in the data active means potency below about 11 µM; inconclusive means mostly about 12 µM to 25 µM;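 the screen sought inhibitors and activators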;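 further: potency means the concentration at half of the fitted maximal effect; scaled between full activation by ribose 5 phosphate and full inhibition by luteolin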
Numbers without * were called inactive; i = inactive; ? = inconclusive; / = no result shown; [ ] = dose if it differs, or a comment. Unless noted, the call rests on the fitted dose curve; in most records, active means well fitted curve in the direction sought with a large enough effect; inconclusive means small, poorly fitted or top-dose-only effect, or another doubt; inactive means no such curve, though single readings can be large; an effect the other way counts as inactive or inconclusive.

SMILES | HBB splicing | GFP derepression | GBA mod | Ub-GFP proteasome | FLuc inh | PK Bst
Cc1ccc2[nH]c(=O)c(C(c3nnnn3CC3CCCO3)N3CCc4ccccc4C3)cc2c1 (stereo not given) | 0%[57.5 µM] | 3% | >77 | 1% | 4% | >57
CC(=O)c1c(C)[nH]c(C(=O)Nc2ccc(C)cn2)c1C | 1% | 3% | / | -7% | 2.5µM* | 4.4*
CCOC(=O)c1ccc(NC(=O)CSc2nc(C)cc(=O)[nH]2)cc1 | -5% | 3% | / | -16% | 0% | /
c1cncc(-c2nc(-c3ccco3)cs2)c1 | 1%[57.5 µM] | 20% | >77 | -1% | -13% | >11
O=C(Cn1cnnn1)OCC(=O)c1ccc(Cl)s1 | 13µM* | -2% | / | -1% | 0% | >57
COc1cccc(OCCSc2nnc3sc4ccccc4n23)c1 | -1%[57.5 µM] | 4% | >77 | -3% | -14% | /
O=C(c1cc(-c2ccc(Cl)c(Cl)c2)on1)N1CCCC1 | 1% | -4% | / | 1% | -4% | /
N=C1C(c2nc3ccccc3[nH]2)=C(O)CN1c1ccccc1 | -1% | 2% | >15 | 6% | -9% | /
NCCC[C@@H](CC(=O)N[C@@H]1CCNC[C@H]1C(=O)N[C@H](CC(=O)N[C@@H](CCC(=O)O)CC(=O)O)Cc1c[nH]c2ccccc12)NC(=O)C[C@H](CO)NC(=O)[C@@H]1CNCC[C@H]1N | 3% | / | / | / | / | /
COc1ccccc1Nc1nc(N)nc(CN2CCN(c3ccccc3)CC2)n1 | 0%[57.5 µM] | -2% | 6.8* | -4% | 3% | >57
COc1ccc(-c2cc(C(=O)OCC(=O)N(C)C)c3ccccc3n2)cc1 | 0%[57.5 µM] | 2% | >77 | -2% | 20µM* | 9.8*
O=C(NC1CCCCCC1)c1c(O)c2ccccc2[nH]c1=O | / | 1% | 11* | 2% | -2% | /
COc1ccc2c3c(ccc2c1)N[C@H](C(=O)O)CC3 | -1%[9.22 µM] | -2%[9.22 µM] | / | 0%[9.17 µM] | 3.2µM* | /
CN(C)CCC(=O)c1ccc2c(c1)OCO2 | -1% | 1% | >77 | 2% | 6% | >57
CCn1c(=N)n(CC(=O)OC)c2ccccc21 | -1% | 6% | >77 | 7% | 4% | >57
Cc1ccc2nc(Nc3ccc4[nH]c(=O)[nH]c4c3)c(-n3nc(C)cc3C)nc2c1 | 0% | 29% | >77 | -3% | 4µM* | 7.5*
CCN(c1ccccc1)c1cc(NC)[n+](C)c(C)n1 | / | -1% | / | 7% | 0% | /
CCOC(=O)c1cc(-c2ccncc2)nc2c1c(C)nn2-c1ccccn1 | 0%[57.5 µM] | -1% | >77 | -5% | 4% | /
COC(=O)Cc1ccc(NC(=O)c2ccc(Br)o2)cc1 | 3% | 3% | >77 | 2% | -30% | /
NNC(=O)CS(=O)(=O)Nc1ncccn1 | 3%[9.22 µM] | 7%[9.22 µM] | / | -4%[9.17 µM] | 1%[11.4 µM] | /
CSc1nc(C)cc(Nc2ccc(O)c(CN3CCOCC3)c2)n1 | 4%[9.22 µM] | -1%[9.22 µM] | / | 2%[9.17 µM] | 2%[11.4 µM] | /
CCOC(=O)c1oc2nc3c(cc2c1N)COC(C)(C)C3 | 0%[57.5 µM] | 0% | >77 | -1% | -27% | >11
COCCNC(=O)c1noc2c1CCc1cc(OC)ccc1-2 | 0% | 2% | >77 | 3% | 13µM* | /
CCOC(=O)c1sc(SCC(=O)Nc2ccc(N(C)C)cc2)nc1N | / | 0% | >77 | 0% | 13µM* | i
CC(C)=NOC[C@@H](C)[C@H](OCc1ccccc1)C(C)C | 1%[9.22 µM] | / | / | / | 1%[11.4 µM] | /
SMILES | HBB splicing | GFP derepression | GBA mod | Ub-GFP proteasome | FLuc inh | PK Bst
CCC[C@H]1C[C@H](C(=O)N[C@H]([C@@H]2O[C@H](SC)[C@@H](O)[C@H](O)[C@@H]2O)[C@H](C)O)N(C)C1 | 0%[20.6 µM] | -1%[20.6 µM] | / | 9%[20.5 µM] | 9%[25.5 µM] | /
O=C(Nc1ccc(SC(F)F)cc1)C1=COCCO1 | 0%[57.5 µM] | 3% | / | -2% | 25µM* | i
c1ccc(-c2nc(-n3ccnc3)nc(-n3ccnc3)n2)cc1 | 0% | -2% | >77 | 9% | 4% | 0.94*
COC(=O)c1ccc(C(NC(=O)OCc2ccccc2)/C(=C/[C@@H](C)C(=O)NCC2CC2)c2cccnc2)cc1 (stereo not given in full) | -1% | / | / | / | / | /
CC#C[C@@]1(O)CC[C@@H]2[C@@H]3CCC4=CC(=O)CCC4=C3[C@@H](c3ccc(N(C)C)cc3)C[C@]21C | 0% | -3% | / | 7% | -9% | /
Cc1ccc(S(=O)(=O)N2CCC(C(=O)NCCCN3CCCCCC3)CC2)cc1 | 1%[57.5 µM] | 4% | >77 | 1% | -1% | 10*
COc1cc(OC)cc([C@H](CNc2ncnc3c2ncn3[C@@H]2O[C@@H](CO)[C@H](O)[C@@H]2O)c2ccccc2C)c1 | 2% | 0% | / | -2% | -1% | /
Cc1cc(NC(=O)C(C)C)ncc1NC(=O)c1cccc(F)c1 | / | -2% | >77 | -8% | -1% | >57
CCOC(=O)c1c(C)[nH]c(C(=O)COC(=O)c2oc3ccc(OC)cc3c2C)c1C | -1% | -1% | / | 0% | 2% | >57
COc1ccc(C(=O)Oc2ccc(/C=N/O)cc2)cc1 | -2% | 3% | / | 0% | 13µM* | /
COc1ccc(NC(=O)c2ccc3c(c2)C(=O)N(Cc2cccnc2)C3=O)c(OC)c1 | -1% | -1% | 5* | -5% | 2% | >57
CC1(C)CC[C@]2(C(=O)O)CC[C@]3(C)C(=CC[C@@H]4[C@@]5(C)CC[C@H](O)C(C)(C)[C@@H]5CC[C@@]43C)[C@@H]2C1 | / | -5%[9.22 µM] | / | 1% | 4%[11.4 µM] | /
CCOc1cccc(-c2nc3cc(C)ccc3o2)c1 | -1%[9.22 µM] | -2% | / | 4% | 7.9µM* | /
N#Cc1ccc(CN2CC3(CCN(C(=O)c4cccc(F)c4)CC3)C2)cc1 | 3% | -2%[9.22 µM] | / | 0% | -1%[11.4 µM] | /
Cc1nc2ccccc2c2c1C(=O)N(CCC1=CCCCC1)C2=O | -1% | 0% | 14* | 1% | 0% | >57
N#Cc1cc(-c2ccccc2)oc1NC(=O)c1ccco1 | 1% | -3% | >77 | 5% | 25µM* | /
Cc1ccc(-c2noc(-c3cccs3)n2)cc1 | -1%[9.22 µM] | 0% | / | 1% | 7.9µM* | /
C=CC1=C[C@@H](O)C2OC2C12OCCCO2 (stereo not given in full) | -1%[9.22 µM] | / | / | / | 0%[11.4 µM] | /
COc1ccc2c(-c3cccnc3)cc(=O)[nH]c2c1 | -3% | 1% | 8.9* | 4% | 2% | >57
CCOC(=O)CSc1n[nH]c(-c2ccco2)n1 | 0% | / | / | 3% | 1% | /
CC(=O)Nc1cccc(-c2nc3ccc(NC(C)=O)cc3[nH]2)c1 | / | -6% | >77 | -5% | 16µM* | i
CCOc1ccccc1NC(=O)CCC(=O)Nc1ccc2nc(N3CCN(C)CC3)cc(C)c2c1 | 1% | 3% | 9.6* | -13% | ? | >57
C=CCNc1nc(N)c(C(=O)c2ccc3c(c2)OCO3)s1 | 0%[57.5 µM] | 6% | i | 3% | -16% | >57
